Experimental findings from PubChem BioAssay (NCI) are described below.

The panel holds about 83,000 compounds, 20% with a hit somewhere; the sample as a whole holds those more often.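 Single-dose data. Exposure time 48 hours. Values below 10 considered active.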 A number with no mark means an inactive call. Activity calls are given as the source filed them.

In this assay the test system is NCI-H522 lung. In words: NCI-60 one-dose screen, 48 h (100 = growth as untreated, 0 = no growth, -100 = all killed). As to conditions: 10 µM unless noted.
As for `O=C(c1cccc(C(=O)c2ccc3c4c(cccc24)C(=O)N(c2ccccc2)C3=O)c1)c1ccc2c3c(cccc13)C(=O)N(c1ccccc1)C2=O`, the growth was 85%. Turning to `Cc1ccc[n+](CCC(N)=O)c1`, the growth was 90.2%. Under `Cc1ccc2nc(N)nnc2c1` stands 99%. For `CCOc1ccncc1[N+](=O)[O-]`, the growth was 106%. For the compound `Oc1cc(O)c2c(c1)O[C@H](c1ccc(O)c(O)c1)[C@@H](O)C2`, the growth is 89.5%. To `Cn1c(=O)c2nc3c(=O)n(C)c(=O)n(C)c3nc2n(C)c1=O` belongs 93.8%; to `C=CCOc1ccc(Cl)cc1Cl`, 108%; to `CCOC(=O)/C(O)=C(\C=N\C(=S)Nc1ccc(Cl)c(Cl)c1)C(=O)OCC`, 71.4%. On to `CCOc1ccc(NC(=S)N2CCC(CCCC3CCN(C(=S)Nc4ccc(OCC)cc4)CC3)CC2)cc1`, for which the growth is 77.7%.

For the compound `Clc1ccc(C(SCc2ccccc2)SCc2ccccc2)cc1`, the growth was 80.5%. With `CC(=O)C1C(=O)C(=O)N(c2ccc(Cl)c(Cl)c2)C1=O` (stereo not drawn), the growth is 103%. To `Cc1cc(Cl)cc(Cc2cc(Cl)cc(C)c2O)c1O` belongs -7.46% (active). With `c1ccc(Oc2c3ccccc3nc3ccccc23)cc1`, the growth is -27.4% (active).

Turning to `O=[N+]([O-])c1ccc2[nH]c(=S)n(/C=C(/c3ccc(Cl)cc3Cl)S(=O)(=O)Cc3ccc(Cl)cc3Cl)c2c1`, the growth is 88.6%. For the compound `N#C/C(=C\c1ccc(C#N)cc1)C(=O)c1ccccc1`, the growth was 91.4%. In the case of `COc1cc(OC)c(NC(=O)C(Sc2nc(C)cc(C)c2C#N)c2ccccc2)cc1Cl` (stereo not drawn), the growth is 82.1%. Turning to `O=c1nc(Nc2cccc(Cl)c2)oc2cc(Cl)oc(=O)c12`, the growth is 26.2%. To `C/C(O)=C(/C=N\C(=S)Nc1ccc(S(=O)(=O)Nc2nccs2)cc1)C(=O)Nc1ccccc1C` belongs 91.6%; to `CC(O)C(F)(F)C(F)(F)C(F)(F)F` (stereo not drawn), 93.8%. Regarding `CCOP(=O)(NC(c1ccccc1)c1ccccc1)OCC`, the growth was 113%. For `CC(=O)OCC1OC(n2cnc3c(=S)nc(N)[nH]c32)C(OC(C)=O)C1OC(C)=O` (stereo not drawn), the growth was 83.5%. With `CCCCn1cnc2c(=O)[nH]cnc21`, the growth was 98.6%.

Consider `O=C(NCc1ccccc1)/C(=C/c1ccccc1)NC(=O)c1ccccc1`, for which the growth was 90%.

`O=CNCCc1ccccc1`: the growth was 104%. Regarding `COC1OC(C(COC(C)=O)OC(C)=O)C(OC(C)=O)C(OC(C)=O)C1OC(C)=O` (stereo not drawn), the growth is 103%. Consider `O=S(Cc1ccccc1)/C(=C/NC(=S)Nc1cc(Cl)ccc1Cl)c1ccccc1` (stereo not drawn), for which the growth was 85%. Regarding `Cc1c(Cl)cccc1N=C=S`, the growth was 86.8%.

Take `CC(=O)C1C(=O)C(=O)N(c2cccc([N+](=O)[O-])c2)C1=O` (stereo not drawn): the growth is 104%. For `CCOc1ccc2c(c1)c(C)cc(C)[n+]2CC`, the growth is 46.1%. For `S=CN1CCCCC1`, the growth was 109%. `Cc1nc(C)c(C(=O)O)cc1C(=O)O`: the growth was 108%.

Regarding `Cc1cc(CC(=O)NCCO)n(CCO)c(=O)c1`, the growth was 93.8%. In the case of `NC(CSSCC(N)C(=O)O)C(=O)O` (stereo not drawn), the growth is -6.34% (active).

With `C/C(O)=C(/C=N/C(=S)Nc1ccccc1)C(=O)Nc1ccccc1C`, the growth is 94.5%. To `CC(C)(C)[Si](C)(C)OCC1OC(n2cnc3c(N)ncnc32)CC1OS(C)(=O)=O` (stereo not drawn) belongs 99%; to `NNC(=O)N/N=C1\C(=O)N(c2nccs2)C(=O)C(=O)C1c1nc2ccccc2s1` (stereo not drawn), 83.1%; to `C(=C\c1ccncc1)/c1ccncc1`, 5.51% (active). To `CC(=O)NCNC(C)=O` belongs 119%.
